For 18 compounds, Potency results are on record in PubChem BioAssay AID720555 (National Center for Advancing Translational Sciences (NCATS), 2013).

Structures are written as SMILES. Inconclusive results are not listed. A call without a number means that no potency is given here. Calls of active or inactive are those of the source. Calls come from the whole dose curve; as a rule, active = well fitted inhibition curve with a large enough effect; inconclusive = small, poorly fitted or top-dose-only effect; inactive = no such curve, though single readings can be large or run the other way.

RecQ-like DNA helicase BLM (Homo sapiens), sequence (P54132 whole entry, looked up): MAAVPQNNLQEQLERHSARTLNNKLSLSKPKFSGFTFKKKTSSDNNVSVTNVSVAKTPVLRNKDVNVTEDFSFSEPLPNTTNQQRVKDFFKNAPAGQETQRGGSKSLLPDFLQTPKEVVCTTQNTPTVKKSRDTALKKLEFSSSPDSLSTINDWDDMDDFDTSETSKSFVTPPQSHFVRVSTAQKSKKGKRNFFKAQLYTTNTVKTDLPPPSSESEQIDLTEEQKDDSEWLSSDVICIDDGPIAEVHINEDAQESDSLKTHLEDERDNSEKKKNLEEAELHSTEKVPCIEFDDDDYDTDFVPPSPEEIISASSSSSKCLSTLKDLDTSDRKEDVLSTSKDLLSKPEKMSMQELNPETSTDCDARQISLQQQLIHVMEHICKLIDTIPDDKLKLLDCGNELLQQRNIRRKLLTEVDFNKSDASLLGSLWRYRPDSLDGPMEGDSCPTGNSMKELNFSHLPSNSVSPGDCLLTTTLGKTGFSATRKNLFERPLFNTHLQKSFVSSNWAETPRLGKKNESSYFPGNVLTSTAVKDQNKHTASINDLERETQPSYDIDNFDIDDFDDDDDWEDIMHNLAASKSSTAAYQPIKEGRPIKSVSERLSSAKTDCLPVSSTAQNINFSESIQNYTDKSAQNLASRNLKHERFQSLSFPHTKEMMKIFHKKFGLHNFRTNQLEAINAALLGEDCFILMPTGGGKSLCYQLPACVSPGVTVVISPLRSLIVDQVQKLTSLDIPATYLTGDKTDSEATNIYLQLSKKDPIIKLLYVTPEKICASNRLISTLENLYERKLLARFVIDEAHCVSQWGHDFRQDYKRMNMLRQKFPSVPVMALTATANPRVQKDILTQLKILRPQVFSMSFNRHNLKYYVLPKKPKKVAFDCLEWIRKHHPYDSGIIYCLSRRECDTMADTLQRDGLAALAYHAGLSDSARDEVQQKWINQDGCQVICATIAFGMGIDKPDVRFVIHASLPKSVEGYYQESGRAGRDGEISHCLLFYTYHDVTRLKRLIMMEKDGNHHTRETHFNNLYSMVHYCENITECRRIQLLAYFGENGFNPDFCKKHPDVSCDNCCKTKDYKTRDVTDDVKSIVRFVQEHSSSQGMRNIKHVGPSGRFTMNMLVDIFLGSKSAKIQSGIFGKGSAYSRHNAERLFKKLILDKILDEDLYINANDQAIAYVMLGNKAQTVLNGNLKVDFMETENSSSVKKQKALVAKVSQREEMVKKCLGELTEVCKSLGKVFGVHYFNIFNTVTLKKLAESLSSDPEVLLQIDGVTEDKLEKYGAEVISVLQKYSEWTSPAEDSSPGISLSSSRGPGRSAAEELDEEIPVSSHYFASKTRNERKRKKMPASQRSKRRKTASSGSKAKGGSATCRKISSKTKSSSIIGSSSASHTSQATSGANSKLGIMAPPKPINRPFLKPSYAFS

The target in the assay is RecQ-like DNA helicase BLM (Homo sapiens) (UniProt P54132). The experiment in a line: qHTS for Inhibitors of Bloom's syndrome helicase (BLM): Helicase DNA unwinding fluorescent orthogonal confirmatory assay for SAR. To be noted: fluorescence, orthogonal confirmation; series mostly up to 55.6 µM. In a few lines:
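Purified BLM unwound a fluorescently labelled DNA substrate at room temperature in pH 7.5 Tris buffer with 2mM ATP and 2mM MgCl2. Products were resolved on native 15% gels. Loss of single-stranded product band, normalised to no-inhibitor and no-enzyme controls, indicates inhibition.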
(In general: qHTS replaces the single test concentration by a dilution series.)
For `N#Cc1cc(NC(=O)Nc2cccc(-c3ccncc3)n2)ccc1Cl`, the Potency was 0.631 µM (active).
Take `O=C(Nc1cccc(C(=O)O)c1)Nc1nnc(-c2ccncc2)s1`: the Potency entry was “inactive”.
The result for `CCCCCCNC(=O)Nc1nnc(-c2ccncc2)s1` reads “inactive”; that for `O=C(Nc1ccc(Cl)c(Cl)c1)Nc1nnc(C2CCCCC2)s1`, “inactive”.
The value for `O=C(Nc1ccc(-c2nc3ccccc3[nH]2)cc1)Nc1ccc2occc2c1` was “inactive”; that for `O=C(Nc1ccc(Cl)c(Cl)c1)Nc1nnc(-c2ccncc2)s1` was 1.58 µM (active); that for `O=C(Nc1ccc(F)c(C(F)(F)F)c1)Nc1cccc(-c2ccncc2)n1` was 4.47 µM (active).
The value for `O=C(Cc1nnc(-c2ccncc2)s1)Nc1ccc(F)c(C(F)(F)F)c1` was “inactive”.
Take `O=C(Nc1ccc(Cl)nc1)Nc1nnc(-c2ccncc2)s1`: the Potency was 6.31 µM (active).
The value for `O=c1c(Nc2ccc(Cl)c(Cl)c2)c(Nc2nnc(-c3ccncc3)s2)c1=O` was 14.1 µM (active); that for `O=C(Nc1ccc(F)c(F)c1)Nc1nnc(-c2ccncc2)s1` was 8.91 µM (active); that for `O=C(Nc1ccc(N2CCOCC2)c(F)c1)Nc1nnc(-c2ccncc2)s1` was “inactive”.
Take `O=C(Nc1ccc2ccccc2c1)Nc1nnc(Br)s1`: the Potency entry was “inactive”.
The result for `O=C(Nc1ccc(Cl)c(Cl)c1)Nc1nnc(NC2CCNCC2)s1` reads “inactive”; that for `CN1CCN(c2nnc(NC(=O)Nc3ccc(Cl)c(Cl)c3)s2)CC1`, “inactive”; that for `O=C(Nc1ccc2c(c1)OCCO2)Nc1nnc(-c2ccncc2)s1`, “inactive”.
The result for `Cc1cc(NC(=O)Nc2nnc(-c3ccncc3)s2)ccc1Cl` reads 7.94 µM (active); that for `N#CN/C(=N\c1nnc(-c2ccncc2)s1)Nc1ccc(F)c(C(F)(F)F)c1`, 3.16 µM (active).
